# In PubChem BioAssay:
# Calls of active or inactive are those of the source.
# Key:
# Albumin (Bos taurus) = Albumin (Bos taurus) (UniProt P02769); experiment: bovine serum albumin binders on microarray, profiling panel, artefact control for SMM control protein annotation, biochemical, small-molecule microarray, Alexa647 label, 635/667 nm fluorescence (AID 1118); conditions: BSA-A647 binding, fluorescence 635 nm, higher = more signal;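 also: score merges 667 nm emission intensity and signal-to-noise per printed compound spot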
# Chain of Albumin (Bos taurus) (P02769 whole entry, looked up): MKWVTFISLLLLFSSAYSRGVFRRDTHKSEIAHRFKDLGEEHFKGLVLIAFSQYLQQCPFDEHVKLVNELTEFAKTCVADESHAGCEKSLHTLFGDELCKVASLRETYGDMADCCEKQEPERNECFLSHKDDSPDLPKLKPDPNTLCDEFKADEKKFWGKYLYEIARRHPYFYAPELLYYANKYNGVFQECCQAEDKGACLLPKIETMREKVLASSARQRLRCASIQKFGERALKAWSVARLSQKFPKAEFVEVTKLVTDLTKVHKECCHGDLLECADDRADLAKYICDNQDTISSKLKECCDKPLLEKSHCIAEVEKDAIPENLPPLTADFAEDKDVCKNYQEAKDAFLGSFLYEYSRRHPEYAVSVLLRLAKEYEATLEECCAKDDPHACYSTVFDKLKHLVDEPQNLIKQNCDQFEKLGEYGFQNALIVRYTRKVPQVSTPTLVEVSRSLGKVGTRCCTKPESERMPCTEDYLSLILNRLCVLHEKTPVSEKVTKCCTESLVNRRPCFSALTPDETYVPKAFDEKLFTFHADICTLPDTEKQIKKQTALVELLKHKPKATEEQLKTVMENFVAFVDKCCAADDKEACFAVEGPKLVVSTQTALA
# [1] = small-molecule microarray binders of probe aXIP, primary screen, biochemical, NeuroSMM set, 635/667 nm fluorescence (AID 1119); conditions: higher = more signal, called active from +8 up or from −8 down;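 also: probe is the protein aXip251-270 applied at 1 µg/mL to compound-printed slides; binding of probe to printed compounds measured as 667 nm fluorescence plus signal to noise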
# [2] = small-molecule binders of probe aNOTCH3, primary screen, biochemical, small-molecule microarray, 635/667 nm fluorescence (AID 1120); conditions: higher = more signal;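 also: probe is a biotin-tagged antibody raised against NOTCH3 rather than NOTCH3 protein; score merges spot fluorescence near 667 nm with spot signal to noise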
# [3] = small-molecule binders of probe aNOTCH2, primary screen, biochemical, small-molecule microarray, 635/667 nm fluorescence (AID 1121); conditions: higher = more signal;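 also: score merges feature fluorescence read at 667 nm with its signal to noise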
# [4] = target: Carbonic anhydrase 2 (Homo sapiens) (UniProt P00918); experiment: CAII small-molecule binders, profiling panel, biochemical, small-molecule microarray, Alexa647-labelled CAII (AID 1122); conditions: CAII-A647 binding fluorescence, higher = more signal
# [5] = COS7 lysate on small-molecule microarray, probe aHis, 635 nm (AID 1123); conditions: COS7 cell lysate, fluorescence, higher = more signal;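 also: z-score combines 667nm fluorescence intensity with signal-to-noise per printed compound spot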
# [6] = compound binding in COS7 lysate, probe aLAP1, primary screen, cell lysate, small-molecule microarray (AID 1124); conditions: probe aLAP1, fluorescence, higher = more signal;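 also: lysate comes from COS7 cells expressing LAP1 and is applied at 0.3 µg/mL; score merges spot fluorescence near 667 nm with signal-to-noise over triplicate slides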
# Sam68 (KHDRBS1) = experiment: Sam68 small-molecule binders, primary screen, biochemical, small-molecule microarray, 635 nm fluorescence (AID 1125); conditions: small-molecule microarray binding, higher = more signal;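 also: score merges 667 nm channel intensity with signal to noise over triplicate slides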
# [7] = test system: Chordin-like protein 2 (CHRDL2); experiment: CHRDL2 small-molecule binders, primary screen, biochemical, small-molecule microarray, 635 nm fluorescence (AID 1126); conditions: small-molecule microarray binding, fluorescence 635 nm; higher = more signal;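 also: printed compound slides probed with Chrdl2 protein at 4 µg/mL for 1 h at 4 C; score merges 667 nm emission intensity with signal to noise over three replicate slides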
# [8] = target: Concanavalin-A (Canavalia ensiformis) (UniProt P02866); experiment: ConA small-molecule binders, primary screen, artefact control for SMM control protein annotation, biochemical, small-molecule microarray, Alexa647 label, 635 nm (AID 1127); conditions: ConA-A647 binding fluorescence, higher = more signal;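 also: z combines 667 nm emission intensity with signal-to-noise across three replicate slides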
# Chain of Concanavalin-A (Canavalia ensiformis) (P02866 whole entry, looked up): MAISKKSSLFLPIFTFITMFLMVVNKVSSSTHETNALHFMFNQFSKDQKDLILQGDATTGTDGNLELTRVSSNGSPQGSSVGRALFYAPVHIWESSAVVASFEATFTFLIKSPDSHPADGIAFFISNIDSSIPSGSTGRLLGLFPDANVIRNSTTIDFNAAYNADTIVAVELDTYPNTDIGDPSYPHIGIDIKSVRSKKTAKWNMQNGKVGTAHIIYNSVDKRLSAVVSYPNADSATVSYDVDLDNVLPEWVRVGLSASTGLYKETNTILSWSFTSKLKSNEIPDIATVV
# [9] = anti-His antibody binders, primary screen, artefact control for SMM control protein annotation, biochemical, small-molecule microarray, 635 nm fluorescence (AID 1128); conditions: anti-His Alexa647 antibody binding, higher = more signal;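 also: score merges feature fluorescence with signal-to-noise for each printed compound spot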
# [10] = test system: Human papillomavirus type 1a E7 protein (residues 1-88); experiment: HPV1a E7 small-molecule binders, primary screen, biochemical, small-molecule microarray, residues 1-88, 635 nm (AID 1129); conditions: small-molecule microarray binding, fluorescence 635 nm; higher = more signal
# [11] = target: Focal adhesion kinase 1 (Homo sapiens) (UniProt Q05397); experiment: small-molecule microarray binders of FAK, primary screen, biochemical, 635/667 nm fluorescence, BSA, DTT (AID 1130); conditions: PTK2 binding, 635 nm fluorescence, higher = more signal;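 also: composite of spot emission at 667 nm and signal to noise over triplicate slides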
# Chain of Focal adhesion kinase 1 (Homo sapiens) (Q05397 whole entry, looked up): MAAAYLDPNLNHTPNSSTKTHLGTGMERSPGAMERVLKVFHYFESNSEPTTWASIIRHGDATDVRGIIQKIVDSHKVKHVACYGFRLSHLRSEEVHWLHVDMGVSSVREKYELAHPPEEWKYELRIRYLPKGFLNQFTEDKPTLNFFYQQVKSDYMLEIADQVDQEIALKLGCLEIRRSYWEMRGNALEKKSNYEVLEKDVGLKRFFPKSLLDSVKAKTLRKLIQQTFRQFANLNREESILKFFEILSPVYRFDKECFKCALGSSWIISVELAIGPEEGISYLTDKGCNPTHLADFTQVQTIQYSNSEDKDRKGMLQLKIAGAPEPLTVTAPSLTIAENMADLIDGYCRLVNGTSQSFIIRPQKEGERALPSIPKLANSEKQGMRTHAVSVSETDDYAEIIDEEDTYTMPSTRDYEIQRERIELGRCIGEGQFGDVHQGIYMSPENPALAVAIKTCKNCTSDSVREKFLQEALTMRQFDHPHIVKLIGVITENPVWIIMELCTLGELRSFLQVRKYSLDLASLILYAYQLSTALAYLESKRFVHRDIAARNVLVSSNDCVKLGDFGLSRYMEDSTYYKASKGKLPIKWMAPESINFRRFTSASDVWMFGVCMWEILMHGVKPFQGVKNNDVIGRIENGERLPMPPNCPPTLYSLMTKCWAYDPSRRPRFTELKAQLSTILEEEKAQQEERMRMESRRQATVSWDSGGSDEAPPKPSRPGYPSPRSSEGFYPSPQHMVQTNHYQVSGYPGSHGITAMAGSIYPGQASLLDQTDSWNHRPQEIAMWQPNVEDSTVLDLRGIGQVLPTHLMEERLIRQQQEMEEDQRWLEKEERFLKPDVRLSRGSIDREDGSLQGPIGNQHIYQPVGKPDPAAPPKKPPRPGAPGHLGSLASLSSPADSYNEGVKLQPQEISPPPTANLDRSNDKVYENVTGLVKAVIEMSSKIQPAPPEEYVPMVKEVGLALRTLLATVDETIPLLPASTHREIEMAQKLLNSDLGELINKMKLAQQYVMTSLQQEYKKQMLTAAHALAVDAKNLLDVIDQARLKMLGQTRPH
# [12] = test system: Fibrinogen (Alexa647-labelled); experiment: fibrinogen binders on compound microarrays, profiling panel, artefact control for SMM control-protein annotation, biochemical, small-molecule microarray, 635/667 nm fluorescence (AID 1131); conditions: fibrinogen-A647 binding fluorescence, higher = more signal;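 also: z-score merges 667 nm fluorescence with per-spot signal-to-noise over triplicate slides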
# [13] = target: Follistatin (Homo sapiens) (UniProt P19883); experiment: follistatin binders on small-molecule microarrays, primary screen, biochemical, small-molecule microarray, 635/667 nm fluorescence (AID 1132); conditions: FST binding, 635 nm fluorescence, higher = more signal
# Chain of Follistatin (Homo sapiens) (P19883 whole entry, looked up): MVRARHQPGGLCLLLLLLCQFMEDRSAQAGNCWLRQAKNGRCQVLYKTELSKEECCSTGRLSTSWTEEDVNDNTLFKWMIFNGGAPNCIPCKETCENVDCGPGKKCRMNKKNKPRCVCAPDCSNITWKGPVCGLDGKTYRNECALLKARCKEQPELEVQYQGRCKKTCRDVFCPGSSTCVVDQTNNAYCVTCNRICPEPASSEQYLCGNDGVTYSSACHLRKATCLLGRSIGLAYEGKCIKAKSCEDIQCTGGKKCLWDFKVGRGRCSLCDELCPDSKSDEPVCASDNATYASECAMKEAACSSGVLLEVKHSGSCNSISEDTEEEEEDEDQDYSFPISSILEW
# [14] = target: Fibroblast growth factor 2 (Homo sapiens) (UniProt P09038); experiment: FGF2 binders on small-molecule microarrays, primary screen, biochemical, small-molecule microarray, 635/667 nm fluorescence (AID 1133); conditions: small-molecule microarray binding, FGF2, fluorescence 635/667; higher = more signal
# Chain of Fibroblast growth factor 2 (Homo sapiens) (P09038 whole entry, looked up): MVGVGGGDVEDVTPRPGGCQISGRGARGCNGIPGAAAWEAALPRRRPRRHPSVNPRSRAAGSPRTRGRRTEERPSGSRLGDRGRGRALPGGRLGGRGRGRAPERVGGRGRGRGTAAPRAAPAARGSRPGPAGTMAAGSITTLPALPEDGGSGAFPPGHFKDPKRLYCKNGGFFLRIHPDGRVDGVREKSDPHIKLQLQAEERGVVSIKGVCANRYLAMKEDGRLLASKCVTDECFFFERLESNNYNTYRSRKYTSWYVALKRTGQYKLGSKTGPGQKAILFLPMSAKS
# [15] = mitochondrial membrane potential change in A549 cells, profiling panel, cell-based, JC-1 fluorescence, basal, 24 h, 100 nL (AID 1138); conditions: higher = more signal;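 also: A549 lung adenocarcinoma cells under basal conditions with no added stimulus; test concentration not given here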
# Lefty1 = Lefty1 binders on small-molecule microarrays, primary screen, biochemical, small-molecule microarray, 635/667 nm fluorescence (AID 1139); conditions: small-molecule microarray binding, fluorescence 635/667; higher = more signal
# [16] = test system: wheat germ agglutinin (Triticum aestivum), Alexa647-labelled; experiment: wheat germ agglutinin binders on compound microarrays, profiling panel, artefact control for SMM control-protein annotation, biochemical, small-molecule microarray, 635/667 nm fluorescence (AID 1140); conditions: WGA-A647 binding, 635 nm fluorescence, higher = more signal;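 also: score merges 667 nm feature emission with signal to noise over triplicate slides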
# [17] = target: Luciferin 4-monooxygenase (Photinus pyralis) (UniProt P08659); experiment: firefly luciferase enzyme inhibitors, primary screen, biochemical, luminescence, purified enzyme, 2006 set (AID 1141); conditions: SteadyGlo luminescence, 30 min, higher = more signal, called active from +8 up or from −8 down;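 also: cell-free assay with purified firefly luciferase at 100 ng per well in PBS; test concentration not given here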
# Chain of Luciferin 4-monooxygenase (Photinus pyralis) (P08659 whole entry, looked up): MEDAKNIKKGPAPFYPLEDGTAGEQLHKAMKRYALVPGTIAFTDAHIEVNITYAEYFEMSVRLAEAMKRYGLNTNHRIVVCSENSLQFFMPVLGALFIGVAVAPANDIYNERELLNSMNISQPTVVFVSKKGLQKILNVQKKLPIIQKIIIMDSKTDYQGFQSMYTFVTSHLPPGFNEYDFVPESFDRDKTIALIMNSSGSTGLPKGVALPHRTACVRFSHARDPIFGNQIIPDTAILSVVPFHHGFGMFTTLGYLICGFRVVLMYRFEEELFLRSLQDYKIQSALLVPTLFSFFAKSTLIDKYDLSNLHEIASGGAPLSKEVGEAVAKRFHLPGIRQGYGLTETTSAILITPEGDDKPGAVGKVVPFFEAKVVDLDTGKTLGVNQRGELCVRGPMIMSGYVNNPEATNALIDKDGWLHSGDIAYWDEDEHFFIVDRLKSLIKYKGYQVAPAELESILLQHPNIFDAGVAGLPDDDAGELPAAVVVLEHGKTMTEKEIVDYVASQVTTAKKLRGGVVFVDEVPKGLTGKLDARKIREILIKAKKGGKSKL
SMILES,composite z-score (Albumin (Bos taurus)),composite Z-score [1],composite z-score [2],composite z-score [3],composite z-score [4],composite z-score [5],composite z-score [6],composite z-score (Sam68 (KHDRBS1)),composite z-score [7],composite z-score [8],composite z-score [9],composite z-score [10],composite z-score [11],composite z-score [12],composite z-score [13],composite z-score [14],z-score [15],composite z-score (Lefty1),composite z-score [16],z-score [17]
COC(=O)[C@@]1(Cc2ccc(F)cc2)[C@H]2c3cc(C(=O)N(C)C)n(CCc4ccccn4)c3C[C@H]2CN1C(=O)c1ccccc1,-0.0737,0.004 (inactive),1,0.2,0.827,2.75,0.52,1.29,-0.464,0.542,1.47,1.25,0.994,0.0039,0.78,0.0791,-0.201,0.221,-0.108,2.76 (inactive)
COCCOC(=O)N1C(=O)[C@@]2(c3cc(C#CCNC(N)=O)ccc31)[C@H](C(=O)N1CCc3cc(OC)c(OC)cc3C1)[C@H]1C(=O)O[C@H](c3ccccc3)[C@H](c3ccccc3)N1[C@@H]2c1ccc(OCCO)cc1,-0.717,0.202 (inactive),0.289,-0.186,0.225,0.423,0.406,0.398,0.286,1.09,0.101,0.158,-0.0354,0.108,1.3,1.41,-1.49,0.881,0.385,-0.553 (inactive)
COC(=O)[C@@]1(Cc2ccc(OC)cc2)[C@H]2c3cc(C(=O)N4CCCC4)n(CCc4c[nH]c5cc(F)ccc45)c3C[C@H]2CN1C(=O)c1ccccc1,0.957,-0.0378 (inactive),0.127,0.0064,0.714,3.24,0.959,1.29,-0.703,0.871,1.46,1.25,0.861,0.994,1.23,0.303,0.509,0.0312,1.18,0.378 (inactive)
CN(C)CCCCNC(=O)[C@H]1C[C@H]2C(=O)N[C@@H](Cc3ccccc3)C(=O)N2[C@H]1c1ccc(O)cc1,0.356,0.124 (inactive),0.143,-0.0684,0.158,0.538,0.263,1.3,0.956,0.863,0.499,1.16,-0.366,0.986,1.34,1.64,-0.884,1.31,1.2,0.999 (inactive)
CC(=O)NCCCC[C@@H]1NC(=O)[C@@H]2C[C@H](C(=O)NCCCCCCNC(=O)CS)[C@H](c3ccc(O)cc3)N2C1=O,-0.0424,-0.202 (inactive),-0.256,-0.129,0.597,0.846,0.386,0.464,-0.573,0.647,3.39,0.964,0.208,0.224,0.304,0.104,-0.177,0.236,0.418,-0.557 (inactive)
